From the antibiotic and cytotoxicity screens of Wong et al. (2023)
The campaign covered roughly 39,000 compounds. About 500 (1.3%) were called active. The entries come from a sample that favours actives as a whole.

test system: S. aureus RN4220; experiment: growth inhibition call (relative growth <= 0.2); conditions: 50 µM

Structure (SMILES) | growth inhibition call
C[C@H](CO)N1C[C@H](C)[C@H](CN(C)Cc2ccc(Cl)c(Cl)c2)Oc2ccc(NC(=O)Nc3ccccc3)cc2CC1=O | inactive
O=C(C[C@@H]1CC[C@H]2[C@@H](COC[C@H](O)CN2C(=O)Nc2ccc(C(F)(F)F)cc2)O1)NCc1ccncn1 | inactive
Cc1noc(C)c1NC(=O)N(C)C[C@@H]1OCCCC[C@@H](C)Oc2ccc(NC(=O)Nc3ccc(F)cc3)cc2C(=O)N([C@@H](C)CO)C[C@H]1C | inactive
C[C@@H]1CN([C@H](C)CO)C(=O)c2cc(NC(=O)Nc3ccc4c(c3)OCO4)ccc2O[C@@H]1CN(C)Cc1ccc(C(F)(F)F)cc1 | inactive
C[C@H]1CN([C@@H](C)CO)C(=O)c2cc(NC(=O)Nc3ccc(C(F)(F)F)cc3)ccc2O[C@H]1CN(C)Cc1ccccc1 | active
O=C(N[C@@H](c1ccc(F)cc1)c1ccc2ccccc2n1)C1CCN(CCOc2ccc(F)cc2)CC1 | active
C[C@H](CO)N1C[C@H](C)[C@H](CN(C)Cc2ccncc2)OCCCC[C@H](C)Oc2ccc(NC(=O)C3CCCCC3)cc2C1=O | inactive
COc1ccc(CNC(=O)C[C@@H]2C[C@H]3c4cc(NC(=O)NC5CCCC5)ccc4O[C@H]3[C@@H](CO)O2)cc1 | inactive
C[C@@H]1CN([C@@H](C)CO)C(=O)Cc2cc(NC(=O)C3CC3)ccc2O[C@@H]1CN(C)C(=O)Nc1ccc2c(c1)OCO2 | inactive
C[C@@H]1CN([C@H](C)CO)C(=O)c2c(c3ccccc3n2C)-c2ccccc2CO[C@@H]1CN(C)Cc1ccccc1 | inactive
Nc1ccc(O)cc1 | inactive
O=C(C[C@@H]1CC[C@@H]2[C@H](COC[C@@H](O)CN2C(=O)Nc2ccc(Cl)cc2)O1)NCCc1ccncc1 | inactive
CON=C(C(=O)NC1C(=O)N2C(C(=O)O)=C(CSC(=O)c3ccco3)CSC12)c1csc(N)n1.Cl (centres undefined) | active
OCC(CO)NC1CC(O)(CO)C(O)C(O)C1O (centres undefined) | inactive
C[C@H](CO)N1C[C@H](C)[C@@H](CN(C)C(=O)Nc2cccc3ccccc23)Oc2c(NC(=O)Nc3ccc(C(F)(F)F)cc3)cccc2C1=O | active
CO[C@H](CN(C)C(=O)Nc1ccc(C(F)(F)F)cc1)[C@H](C)CN(Cc1ccccc1Cl)[C@@H](C)CO | inactive
C[C@H]1CN([C@@H](C)CO)C(=O)c2cccc(NS(=O)(=O)c3cn(C)cn3)c2O[C@H]1CN(C)S(=O)(=O)c1ccccc1 | inactive
CCCCCCCCCCCCCCCC(=O)OC[C@H](NC(=O)C(Cl)Cl)[C@H](O)c1ccc([N+](=O)[O-])cc1 | inactive
Cc1noc(C)c1NC(=O)Nc1cccc2c1O[C@@H](CN(C)C(=O)Nc1ccc(C(F)(F)F)cc1)[C@H](C)CN([C@@H](C)CO)C2=O | active
CC=Cc1ccc2n(c1=O)C[C@@H]1[C@@H](CO)[C@H](C(=O)NC3CCC3)N(S(C)(=O)=O)[C@H]21 | inactive
COc1cccc2c1C(=O)c1c(O)c3c(c(O)c1C2=O)CC(O)(C(=O)CO)CC3OC1CC(N)C(O)C(C)O1.Cl (centres undefined) | inactive
COc1cccc(NC(=O)N[C@@H]2CC[C@@H](CC(=O)N3CCN(C)CC3)O[C@@H]2CO)c1 | inactive

Structure (SMILES) | growth inhibition call
C[C@@H]1CCCCO[C@@H](CN(C)Cc2ccc(C(=O)O)cc2)[C@@H](C)CN([C@H](C)CO)C(=O)c2cc(NC(=O)Nc3ccc(F)cc3)ccc2O1 | inactive
COC1C(O)CC(=O)OC(C)CC=CC=CC(OC2CCC(N(C)C)C(C)O2)C(C)CC(CC=O)C1OC1OC(C)C(OC2CC(C)(O)C(O)C(C)O2)C(N(C)C)C1O (centres undefined) | active
C[C@@H]1CN([C@H](C)CO)C(=O)CCCn2cc(nn2)CO[C@H]1CN(C)C(=O)c1ccc(N2CCN(C)CC2)cc1 | inactive
C[C@H]1CN([C@@H](C)CO)C(=O)c2cc(NC(=O)CCCN(C)C)ccc2O[C@@H]1CN(C)C(=O)Nc1ccc(F)cc1 | inactive
C[C@@H]1CN([C@H](C)CO)C(=O)c2cccc(NC(=O)Nc3ccc(C(F)(F)F)cc3)c2O[C@@H]1CN(C)C(=O)Nc1cccc2ccccc12 | inactive
COCCOC(=O)N1C(=O)[C@@]2(c3cc(C#Cc4ccc(OC)cc4)ccc31)[C@H](c1ccc(O)cc1)N1[C@H](c3ccccc3)[C@H](c3ccccc3)OC(=O)[C@H]1[C@@H]2C(N)=O | inactive
CCCCc1cc(CCCC)n2nc(-c3ccccc3)cc2n1 | inactive
COc1ccc(C=CC(=O)c2ccc(O)cc2O)cc1 | inactive
CN(C)CCCNC(=O)C[C@H]1CC[C@H]2[C@@H](COC[C@@H](O)CN2S(=O)(=O)c2ccc(F)cc2)O1 | inactive
Nc1nnnn1-c1ccccc1 | active
C[C@H](CO)N1C[C@H](C)[C@@H](CN(C)C(=O)Nc2ccccc2)Oc2c(NC(=O)C3CCOCC3)cccc2C1=O | inactive
O=c1[nH]c2ccsc2c(=O)n1CCO | inactive
COc1ccc(CN(C)C[C@H]2OCCCC[C@H](C)Oc3ccc(NS(=O)(=O)c4c(C)noc4C)cc3C(=O)N([C@@H](C)CO)C[C@@H]2C)cc1 | inactive
C[C@@H]1CN([C@H](C)CO)C(=O)c2cccc(NC(=O)Nc3ccc(C(F)(F)F)cc3)c2O[C@H]1CN(C)C(=O)Nc1ccccc1 | inactive
COCC(=O)N(C)C[C@@H]1Oc2cc(C#CCN(C)C)ccc2S(=O)(=O)N([C@H](C)CO)C[C@@H]1C | inactive
C[C@H]1[C@H](NC(=O)/C(=N\OC(C)(C)C(=O)O)c2csc(N)n2)C(=O)N1S(=O)(=O)O | inactive
CN[C@@H]1[C@@H](O[C@H]2O[C@H](CO)[C@@H](N)[C@H](O)[C@H]2O)O[C@H]2C[C@@H](N)[C@H](O[C@H]3[C@H](O)[C@@H](O)[C@H](N)C[C@@H]3N)O[C@@H]2[C@@H]1O | inactive
CO[C@@H]1[C@@H](O[C@@H]2O[C@H](C)[C@@H](O[C@H]3C[C@@](C)(O)[C@@H](O)[C@H](C)O3)[C@H](N(C)C)[C@H]2O)[C@@H](CC=O)C[C@@H](C)[C@@H](O[C@H]2CC[C@H](N(C)C)[C@@H](C)O2)/C=C/C=C/CC(C)OC(=O)C[C@H]1OC(C)=O (some centres undefined) | inactive
C[C@H](CO)N1C[C@H](C)[C@@H](CN(C)Cc2ccc(Oc3ccccc3)cc2)Oc2ccc(NS(=O)(=O)c3ccc(F)cc3)cc2C1=O | inactive
CC1=C(C(=O)O)N2C(=O)[C@@H](NC(=O)[C@@H](N)c3ccccc3)[C@H]2SC1 | inactive
C[C@H]1CN([C@@H](C)CO)S(=O)(=O)c2ccc(Br)cc2O[C@H]1CN(C)S(=O)(=O)c1ccccc1 | inactive
C[C@@H]1CN([C@H](C)CO)C(=O)c2cc(NS(=O)(=O)c3cn(C)cn3)ccc2O[C@@H](C)CCCCO[C@H]1CN(C)C(=O)Nc1ccc(C(F)(F)F)cc1 | inactive

Structure (SMILES) | growth inhibition call
C[C@H]1CN([C@@H](C)CO)C(=O)CCCn2nncc2CO[C@H]1CN(C)C(=O)Nc1cccc(C(F)(F)F)c1 | active
C[C@@H]1CCCCO[C@H](CN(C)S(=O)(=O)c2ccccc2)[C@H](C)CN([C@H](C)CO)C(=O)c2cc(NC(=O)Nc3ccc(C(F)(F)F)cc3)ccc2O1 | inactive
O=C(Nc1nc(OCCN2CCCC2=O)cnc1-c1cc(Cl)cc(Cl)c1)c1cc2ccccc2s1 | inactive
Cc1noc(C)c1NC(=O)Nc1ccc2c(c1)C(=O)N([C@H](C)CO)C[C@@H](C)[C@H](CN(C)C(=O)Nc1cccc3ccccc13)O2 | inactive
O=C(NO)c1ccc(C(=O)N/N=C/[C@H](O)[C@@H](O)[C@H](O)CO)cc1 | inactive
CO[C@H](CN(C)S(=O)(=O)c1cn(C)cn1)[C@@H](C)CN(C(=O)Nc1ccc(C(F)(F)F)cc1)[C@H](C)CO | active
Cc1noc(C)c1NC(=O)Nc1ccc2c(c1)C(=O)N([C@@H](C)CO)C[C@H](C)[C@H](CN(C)C(=O)NC1CCCCC1)OCCCC[C@@H](C)O2 | inactive
CN(C)c1cc(NC(=O)CNC(C)(C)C)c(O)c2c1CC1CC3C(N(C)C)C(O)=C(C(N)=O)C(=O)C3(O)C(O)=C1C2=O (centres undefined) | inactive
COc1cc(C=Cc2ccc(O)cc2)cc(OC)c1 | active
COc1ccc(NC(=O)N(C)C[C@@H]2Oc3ccc(NC(=O)CCN4CCOCC4)cc3C(=O)N([C@H](C)CO)C[C@H]2C)cc1 | inactive
CN(C)c1cc(CN)ccn1 | inactive
O=C(C[C@@H]1CC[C@H]2[C@@H](COC[C@H](O)CN2C(=O)Nc2ccc(C(F)(F)F)cc2)O1)NCCc1ccncc1 | active
C[C@H]1CN([C@@H](C)CO)C(=O)c2cccc(NS(C)(=O)=O)c2O[C@H]1CN(C)C(=O)Nc1ccc(C(F)(F)F)cc1 | inactive
CCOc1nc2cccc(C(=O)O)c2n1Cc1ccc(-c2ccccc2-c2nnn[nH]2)cc1 | inactive
CCCC#Cc1cnc2c(c1)C(=O)N([C@@H](C)CO)C[C@H](C)[C@@H](CN(C)S(=O)(=O)c1cn(C)cn1)O2 | inactive
NC[C@H]1O[C@H](O[C@H]2[C@H](O)[C@@H](O[C@H]3O[C@H](CO)[C@@H](O)[C@H](N)[C@H]3O)[C@H](N)C[C@@H]2N)[C@H](N)C[C@@H]1O | active
C[C@H]1CN([C@@H](C)CO)C(=O)c2cc(NC(=O)NC3CCCCC3)ccc2O[C@H]1CN(C)C(=O)Nc1cccc2ccccc12 | inactive
O=C(Nc1cc(Cl)cc(Cl)c1O)c1c(O)c(Cl)cc(Cl)c1Cl | active
C[C@@H]1CCCCO[C@@H](CN(C)S(=O)(=O)c2ccc(F)cc2)[C@H](C)CN([C@@H](C)CO)C(=O)c2cc(NC(=O)CCC(F)(F)F)ccc2O1 | inactive
COc1ccc(CN(C)C[C@@H]2OCCCC[C@H](C)Oc3ccc(NC(=O)CCC(F)(F)F)cc3C(=O)N([C@H](C)CO)C[C@H]2C)cc1 | inactive
